Compounds without any hit were thinned out: in the full panel of roughly 83,000, 20% have a hit.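 Percent growth is the endpoint: 0 to 100 indicates growth inhibition (40 means 60% inhibition), 0 means no net growth, and negative values indicate cell death.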 A number with no mark means an inactive call. Activity calls are given as the source filed them. The calls were made as follows: active = growth percent below 10; inactive = the rest.
Key:
Test in all cases: NCI-60 one-dose screen, 48 h (100 = growth as untreated, 0 = no growth, -100 = all killed)
Conditions in all cases: 10 µM unless noted
NCI-H226 lung = test system: NCI-H226 lung
NCI-H322M lung = test system: NCI-H322M lung
HOP-62 NSCLC = test system: HOP-62 NSCLC
NCI-H460 lung = test system: NCI-H460 lung
NCI-H522 lung = test system: NCI-H522 lung
A549/ATCC NSCLC = test system: A549/ATCC NSCLC
786-0 renal = test system: 786-0 renal
COLO 205 colon = test system: COLO 205 colon
DU-145 prostate = test system: DU-145 prostate
K-562 leukemia = test system: K-562 leukemia
MALME-3M melanoma = test system: MALME-3M melanoma
MDA-MB-231 breast = test system: MDA-MB-231 breast
RXF 393 renal = test system: RXF 393 renal
SF-268 CNS = test system: SF-268 CNS
SF-295 CNS = test system: SF-295 CNS
SF-539 CNS = test system: SF-539 CNS
UACC-257 melanoma = test system: UACC-257 melanoma
M14 melanoma = test system: M14 melanoma
HCT-15 colon = test system: HCT-15 colon
HOP-92 NSCLC = test system: HOP-92 NSCLC

| Structure (SMILES) | growth (NCI-H226 lung) | growth (NCI-H322M lung) | growth (HOP-62 NSCLC) | growth (NCI-H460 lung) | growth (NCI-H522 lung) | growth (A549/ATCC NSCLC) | growth (786-0 renal) | growth (COLO 205 colon) | growth (DU-145 prostate) | growth (K-562 leukemia) | growth (MALME-3M melanoma) | growth (MDA-MB-231 breast) | growth (RXF 393 renal) | growth (SF-268 CNS) | growth (SF-295 CNS) | growth (SF-539 CNS) | growth (UACC-257 melanoma) | growth (M14 melanoma) | growth (HCT-15 colon) | growth (HOP-92 NSCLC) |
| --- | --- | --- | --- | --- | --- | --- | --- | --- | --- | --- | --- | --- | --- | --- | --- | --- | --- | --- | --- | --- |
| CCCC(=O)NC(c1ccc2c(c1)OC(F)(F)O2)c1cc(C)c2cccnc2c1O (stereo not given) | 10.8% | 34.2% | 15.9% | -4.44% (active) | 18.2% | 16.5% | 0.74% (active) | 21.1% | 26% | 15.9% | 14.4% | 34.8% | 55.4% | 18.7% | 20.9% | 8.69% (active) | 3.17% (active) | -11.5% (active) | 39.3% | – |
| COc1cc(/C=C/C(=O)c2ccc(F)cc2)ccc1Oc1nc(NCCO)nc(N2CCOCC2)n1 | 87.8% | 97.4% | 102% | 94.2% | 64.9% | 101% | 98.3% | – | 98.4% | 6.99% (active) | 78.8% | 86.7% | 108% | 81% | 93.2% | 88.2% | 98.3% | 84% | 39.2% | – |
| NS(=O)(=O)c1ccc(Nc2nc(SCC(=O)c3ccc(Cl)cc3)nc3ccccc23)cc1 | 87.1% | 86.5% | 95.3% | 97.1% | 88% | 97.1% | 96% | 107% | 97.1% | 84% | 92.8% | 87.9% | 103% | 104% | 95.1% | 88.3% | 102% | 97% | 86.6% | – |
| COc1cccc(-c2nn(-c3ccccc3)cc2-c2ccnc(N3CCN(C(=O)c4ccccc4)CC3)c2)c1 | 109% | 105% | 113% | 81.8% | 77.1% | 71.7% | 102% | – | 91.5% | 31.4% | 89.7% | 64% | 95.7% | 94.2% | 89.1% | 87.1% | 101% | 81.2% | 39.8% | 71.2% |
| COc1ccc(-n2c(SCC(=O)Nc3ccc(-c4nc5ccccc5[nH]4)cc3)nc3ccccc3c2=O)cc1 | 48.5% | 51.9% | – | -55.9% (active) | -32.9% (active) | -24.4% (active) | -95.4% (active) | 77.5% | 6.71% (active) | 5.98% (active) | -57.3% (active) | 29% | -39.1% (active) | 42.6% | 16.2% | -77.3% (active) | 45.3% | -26.7% (active) | -11% (active) | -33.3% (active) |
| COc1ccc(-c2nn3c(-c4ccccc4F)nnc3s2)cc1 | 89.4% | 75% | – | 30% | 20.2% | 56.6% | 72.5% | 41.6% | 72.2% | 18.7% | 66.1% | 41.1% | 68.4% | 74.2% | 58.5% | 59.3% | 86.4% | 34.8% | 31.5% | 76.9% |
| COc1ccc(CNS(=O)(=O)/N=C2\NC(=O)NC2=C(Cl)Cl)cc1 | 46.1% | 37.1% | – | 19% | 2.05% (active) | 25.7% | 28.8% | 55.4% | 27.9% | 13% | 76% | 22.1% | 39.6% | 59.6% | -22.9% (active) | -6.36% (active) | 54.4% | 25.2% | 56.1% | -2.17% (active) |
| COc1cc(/C=C/C(=O)c2cc(OC)c(OC)c(OC)c2)ccc1OCc1ccccc1 | 48.6% | 45.5% | – | 22.4% | 49.3% | 38.8% | 40.1% | 93.4% | 27.2% | 10.2% | 63.1% | 47.7% | 75% | 43.3% | 50.8% | 8.77% (active) | 68.9% | 65.7% | 13.3% | 58.4% |
| COc1ccc(-c2nc3ccc(-c4nnc(SCC(=O)Nc5ccc(C(=O)/C=C/c6ccccc6)cc5)o4)cc3[nH]2)cc1OC | 98.2% | 102% | – | 106% | 98.4% | 102% | 99.3% | 115% | 107% | 91.6% | 97.1% | 91.2% | 110% | 106% | 94.9% | 83.7% | 110% | 108% | 91.8% | 98.4% |
